± gives the standard deviation of the averaged measurements.

The test system of assay [1] is IL-6-GFP PC-9GR. The experiment in a line: cell viability (CCK-8 OD) relative to DMSO control (fraction of control); higher = more viable cells. The conditions noted are these: compound concentration: 10 uM; treatment time: 48 h. In outline: (§1)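 Each well's viability is its CCK-8 optical density divided by that of the vehicle control well. The cells, PC-9 and PC-9GR lung cancer lines overexpressing IL-6-GFP from a lentiviral construct, were seeded at 3000 cells/well in 96-well plates and exposed for 48 h to each compound of a purchased 510-compound library at a final 10 μM, in two independent replicates.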

Assay [2] relates to IL-6-GFP PC-9. The description is as above. The conditions noted are these: compound concentration: 10 uM; treatment time: 48 h. The gist of the method: as §1

Regarding `CC(C)Cn1cnc2c(N)nc3ccccc3c21` [Imiquimod], the cell viability in assay [1] came to 0.774 ± 0.57; in assay [2], 1 ± 0.24.
The corresponding values for `CCCCCCNC(=O)n1cc(F)c(=O)[nH]c1=O` [Carmofur] are 0.934 ± 0.022 and 0.906 ± 0.14.
Taken in the same sequence, the figures for `COC1OC2OC3(C)CCC4C(C)CCC(C1C)C24OO3` (stereo unspecified) [Artemether] were 1.29 ± 0.17 and 1.29 ± 0.052.
The corresponding values for `O=C(O)c1ccccc1OP(=O)(O)O` [Fosfosal] are 0.943 ± 0.088 and 1.01 ± 0.21.
On to `O=c1[nH]c(=O)n(C2CCCO2)cc1F` (stereo unspecified), for which the results for the cell viability in assay [1] and in assay [2] were 1.11 ± 0.023 and 1.01 ± 0.013, respectively.
Taken in the same sequence, the figures for `Cc1ccc(C(=O)Nc2ccc(CN3CCN(C)CC3)c(C(F)(F)F)c2)cc1C#Cc1cnc2cccnn12` were 0.464 ± 0.3 and 0.378 ± 0.19.
Taken in the same sequence, the figures for `COc1cccc2c1C(=O)c1c(O)c3c(c(O)c1C2=O)CC(O)(C(=O)CO)CC3OC1CC(N)C(O)C(C)O1.Cl` (stereo unspecified) [Doxorubicin (Adriamycin) HCl] were 0.159 ± 0.12 and 0.136 ± 0.03.
Taken in the same sequence, the figures for `Cl.Clc1ccc(CCCOCCCN2CCCCC2)cc1` [Pitolisant hydrochloride] were 0.916 ± 0.11 and 1.13 ± 0.28.
`S=P(N1CC1)(N1CC1)N1CC1` [Thiotepa]: the cell viability stood at 1.02 ± 0.074 in assay [1] and 0.977 ± 0.074 in assay [2].
On to `CCOC(=O)c1c(N)sc2c1CCN(Cc1ccccc1)C2.Cl` [Tinoridine hydrochloride], for which the figures for the cell viability in assay [1] and in assay [2] were 1.12 ± 0.27 and 1.12 ± 0.061, respectively.
The corresponding values for `CC(C(=O)O)c1ccc(C(=O)c2cccs2)cc1` (stereo unspecified) [Suprofen] are 1.53 ± 0.58 and 1.13 ± 0.022.
`O=C(/C=C/C=C/c1ccc2c(c1)OCO2)N1CCCCC1` [Piperine]: the cell viability in assay [1] came out at 1.33 ± 0.093; in assay [2], 1.47 ± 0.33.
As to `CN(Cc1cnc2nc(N)nc(N)c2n1)c1ccc(C(=O)NC(CCC(=O)O)C(=O)O)cc1` (stereo unspecified) [Methotrexate], the cell viability turned out to be 0.638 ± 0.078 in assay [1] and 0.54 ± 0.15 in assay [2].

For the origin of these results see the supplement of paper PMC8866396.
